Rows were chosen to be rich in hits. Some 4.1% of all compounds tested hit in one or more screens of this group.
ssDAF-12 act: S. stercoralis DAF-12 activation, primary screen | HEK293 ssDAF-12/GRIP1 lit1-tk-luc reporter, luminescence; % of 3 µM dafachronic acid response | activation, % at 6.8 µM | 370,000 compounds, 1% hits;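 active = activation above the mean over all tested compounds plus 3 SD, cut at about 0.9% in these data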;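 note: 0% = DMSO-only wells and 100% = 3 µM delta7-dafachronic acid wells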
hgDAF12 agonist: activates the H. glycines DAF-12 receptor ligand-binding domain | HEK293 GAL4-hgDAF12 UAS-luciferase reporter, agonist luminescence; normalized to butyrate control | activation, % at 6.8 µM | 370,000 compounds, 1.8% hits | AID 687014;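 active = activation above a cutoff set at the mean of all screened compounds plus 3 SD, cut at about 10% in these data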;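 note: 0% = DMSO wells and 100% = sodium butyrate wells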
DAX1 inh-1: DAX1 (NR0B1) inhibition, primary screen; HEK293T StAR-luciferase reporter, SF-1/DAX-1 repression relief; AID 652010; inhibition, % at 6.8 µM; 370,000 compounds, 1.1% hits;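 active = inhibition above the mean over all tested compounds plus 3 SD, cut at about 3.6% in these data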;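 note: 0% = DAX-1 cells with DMSO and 100% = cells lacking DAX-1 with DMSO; higher inhibition means more luminescence from relief of DAX-1 repression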
DAX1 inh-2: NR0B1 (DAX1) inhibition; P51843; HEK293 Gal4-DAX1 luciferase reporter, luminescence; inhibition, % at 6.75 µM; 340,000 compounds, 0.99% hits; AID 504766;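 active = inhibition above the mean over all tested compounds plus 3 SD, cut at about 4.2% in these data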;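 note: 0% = DAX1-transfected cells with DMSO and 100% = empty-vector control cells with DMSO; inhibition shows as a rise in luminescence from relieved DAX1 repression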
Target sequence (P51843 207-470 limits assumed): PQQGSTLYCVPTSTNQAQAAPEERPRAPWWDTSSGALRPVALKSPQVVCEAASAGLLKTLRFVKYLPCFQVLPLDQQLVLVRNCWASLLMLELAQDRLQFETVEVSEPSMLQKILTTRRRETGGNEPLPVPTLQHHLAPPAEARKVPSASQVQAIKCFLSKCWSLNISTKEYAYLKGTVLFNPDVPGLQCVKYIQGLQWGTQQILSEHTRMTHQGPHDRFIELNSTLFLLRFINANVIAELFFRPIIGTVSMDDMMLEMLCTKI
hcDAF12 agonist: activates DAF-12 receptor from parasite H. contortus; HEK293 hcDAF-12 lit1-tk-luc reporter, luminescence; 0% DMSO, 100% Δ7-dafachronic acid; activation, % at 6.8 µM; 370,000 compounds, 1.4% hits; AID 652067;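 active = activation above the mean of all tested compounds plus 3 SD, cut at about 5.5% in these data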;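 note: 100% = response to 3 µM Δ7-dafachronic acid high control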
An asterisk follows results filed as active; / = no result shown.

SMILES	ssDAF-12 act	hgDAF12 agonist	DAX1 inh-1	DAX1 inh-2	hcDAF12 agonist
COc1ccc(CN2c3ccccc3C(=O)CS2(=O)=O)cc1OC	-1	-2	1	/	-1
CC(=O)Nc1sc2c(c1-c1nc3ccccc3s1)CN(C(C)C)C2	-1	7	/	/	2
COc1ccc([C@H]2OC(=O)C[C@@H]2C(=O)N2CCN(c3ccccc3Cl)CC2)cc1OC	-1	4	0	/	-4
Cc1cc(=O)[nH]c(NNC(=O)c2ccc(Cl)cc2)n1	-1	-2	0	2	-1
Cc1ccc(S(=O)(=O)[N-]c2nc3ccccc3nc2-n2cc[n+](CCC(C)C)c2)cc1	0	0	1	1	2
COc1ccc(NC(=O)N2CCc3ccccc3C2)cc1OC	-1	2	-1	1	-1
COc1ccc(-c2noc(-c3ccoc3C)n2)cc1OC	0	3	2	3	2
CN1CCN(C(=S)c2ccc(-c3cccc(Cl)c3Cl)o2)CC1	0	12*	3	2	4
COC1CCN(C(=O)c2cc(COc3cc(C)ccc3C)on2)CC1	-1	2	0	1	-2
CCOC(=O)c1sc(NC(=O)c2ccc(=O)[nH]c2)nc1C	0	0	0	6.1*	1
CCCc1nnc(NC(=O)CCC(=O)N2CCN(S(=O)(=O)c3ccc(C)cc3)CC2)s1	1.1*	0	-1	-2	-2
O=C1N=C(N2CCCCC2)S/C1=C\c1ccccc1F	-1	4	0	4.3*	0
c1ccc(N2CCN(c3nccn4ccnc34)CC2)nc1	1	10	4.0*	/	5
COc1ccccc1C1CC(c2ccccc2)=NN1S(=O)(=O)c1ccccc1 (configuration not stated)	1	11*	0	-2	3
Fc1ccc(-c2nc3ccc(Br)cn3c2Cc2cccc(F)c2)cc1	-1	5	4	/	4
O=C(O)c1ccc(COc2ccc3ccccc3c2)o1	-1	10*	2	-1	3
CC(SCc1ccccc1)C(=O)Nc1ccccc1-c1ccccc1 (configuration not stated)	-1	0	0	1	6.1*
O=C(N/N=C/C(Cl)=C/c1ccccc1)c1ccncc1	-1	1	-1	/	0
O=C(CNS(=O)(=O)c1c(Cl)cccc1Cl)N1CCCCCC1	1.0*	7	1	3	2
COc1cccc(CN[C@@H]2CC[C@@]34CCCN3C(=O)CCC[C@H]4C2)c1	-1	0	/	/	0
Cc1cc(C)c(C(O)c2ncc(-c3cccc4ccccc34)[nH]2)c(C)c1 (configuration not stated)	-1	0	0	/	-1
Cn1c(C(=O)O)cc2c(=O)n3ccccc3nc21	-1	0	0	1	-2
CCCCN(C(C)=O)C1CC(=O)N(c2ccc(OCCC)cc2)C1=O (configuration not stated)	-1	1	0	8.6*	0
COP(=O)(O)C(C)NC(=O)OCc1ccccc1 (configuration not stated)	-1	0	1	/	0
CS(=O)(=O)c1ccc(Cl)c(NC(=O)Cc2c(F)cccc2Cl)c1	0	-2	0	-1	5.6*
SMILES	ssDAF-12 act	hgDAF12 agonist	DAX1 inh-1	DAX1 inh-2	hcDAF12 agonist
COc1ccccc1C1SCCN1S(=O)(=O)c1ccccc1 (configuration not stated)	-2	2	-1	-1	-1
Cc1oc(-c2ccccc2Cl)nc1CS(=O)CC(=O)NCc1ccco1 (configuration not stated)	-1	1	0	1	0
FC(F)(F)c1cc(CNC2CCC23CCCCC3)ccc1Cl (configuration not stated)	-2	1	/	/	0
COc1ccc(NC(=O)C(=O)NCCCO)cc1Cl	-1	4	1	4.5*	1
CN(Cc1ccc(Cl)c(Cl)c1)C(C(=O)NCc1ccccc1)c1ccc(C(F)(F)F)cc1 (configuration not stated)	-1	1	2	/	3
O=C(O[C@H]1CC[C@@]23CCCN2C(=O)CCC[C@H]3C1)N1CCOCC1	-1	-3	/	/	2
O=C(N/N=C/c1c[nH]c2ccccc12)c1cc(Br)ccc1O	1.3*	10	0	-1	5
CC[C@H](CCCc1ccc(OC)cc1)CCC(=O)N1CCOCC1	-2	-2	-1	/	-2
Cc1cc(C(=O)Nc2ccc(N3CCOCC3)c(Cl)c2)c(C)o1	-1	1	0	4.2*	2
COc1cc(Cl)ccc1OCc1cc(C(=O)N(C)CCc2cnn(C)c2)no1	0	12*	3	1	6.1*
CC(C)(C)c1ccc(OCCCC(=O)Nc2nnc(C3CC3)s2)cc1	-1	2	0	-2	-3
CC(=O)Nc1nc2ncccn2c1-c1ccc(F)c(F)c1	-1	0	0	/	-1
O=C(CSc1nc(-c2ccccc2)cs1)Nc1nccs1	-2	-2	1	0	-2
C[C@@H]1CCCCO[C@H](CN(C)Cc2ccc(C(F)(F)F)cc2)[C@@H](C)CN([C@H](C)CO)C(=O)c2cc(NS(=O)(=O)c3cn(C)cn3)ccc2O1	0	0	0	1	-1
CCc1c(O)nc(SCC(=O)Nc2ccc(Cl)cc2)n(-c2ccccc2)c1=O	-1	-1	0	-1	0
Cc1ccc(NC(=O)c2csc(-c3ccccc3)c2C)cc1	-1	6	4.3*	0	3
Cc1ccc(SCCSc2nc(C)cc(=O)[nH]2)cc1	0	3	0	5.0*	1
O=C(NCc1cccc2ccccc12)C1CCCN(c2nc3ccccc3o2)C1 (configuration not stated)	-1	-1	0	/	1
COc1cccc(-c2cc(N3C(=O)Nc4ccccc4N3O)n[nH]2)c1	0	-1	-1	4.8*	0
O=[N+]([O-])c1cccc(COc2ccc(CO)cc2)c1	2.6*	19*	2	/	7.0*
CC(=O)N1C[C@H]2CON(C)[C@H]2C[C@H]1c1cccc(-c2cc(Cl)cc(Cl)c2)c1	-1	-3	-1	-1	-2
O=[N+]([O-])c1cccc(-c2nnc(-c3ccc4c(c3)OCO4)o2)c1	0	2	0	1	0
COc1ccc2nc(SCC(=O)C(C)(C)C)[nH]c2c1	-1	8	0	4.5*	1
CCCCCCCCN1C(=O)[C@@H](CC(=O)NCc2cccc3ccccc23)C[C@@]2(C(=O)OC)C1=C[C@H](COCc1ccccc1)O[C@@H]2C	-1	2	-1	/	-1
Cc1ccccc1NC(=O)Nc1ccc(C(F)(F)F)cc1	0	11*	1	1	0
